# KCNQ2 inh: blocks the rat KCNQ2 potassium channel; O88943; CHO-K1 KCNQ2, FluxOR thallium flux, 20 min; hits give low values; B-score at 10 µM; actives 1.1% (n = 310,000); AID 2156;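 active = fluorescence ratio B-score at most minus 3 library SDs, with starting brightness B-score within 2 library SDs, cut at about -5.5 in these data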
# Target sequence (O88943 whole entry, looked up): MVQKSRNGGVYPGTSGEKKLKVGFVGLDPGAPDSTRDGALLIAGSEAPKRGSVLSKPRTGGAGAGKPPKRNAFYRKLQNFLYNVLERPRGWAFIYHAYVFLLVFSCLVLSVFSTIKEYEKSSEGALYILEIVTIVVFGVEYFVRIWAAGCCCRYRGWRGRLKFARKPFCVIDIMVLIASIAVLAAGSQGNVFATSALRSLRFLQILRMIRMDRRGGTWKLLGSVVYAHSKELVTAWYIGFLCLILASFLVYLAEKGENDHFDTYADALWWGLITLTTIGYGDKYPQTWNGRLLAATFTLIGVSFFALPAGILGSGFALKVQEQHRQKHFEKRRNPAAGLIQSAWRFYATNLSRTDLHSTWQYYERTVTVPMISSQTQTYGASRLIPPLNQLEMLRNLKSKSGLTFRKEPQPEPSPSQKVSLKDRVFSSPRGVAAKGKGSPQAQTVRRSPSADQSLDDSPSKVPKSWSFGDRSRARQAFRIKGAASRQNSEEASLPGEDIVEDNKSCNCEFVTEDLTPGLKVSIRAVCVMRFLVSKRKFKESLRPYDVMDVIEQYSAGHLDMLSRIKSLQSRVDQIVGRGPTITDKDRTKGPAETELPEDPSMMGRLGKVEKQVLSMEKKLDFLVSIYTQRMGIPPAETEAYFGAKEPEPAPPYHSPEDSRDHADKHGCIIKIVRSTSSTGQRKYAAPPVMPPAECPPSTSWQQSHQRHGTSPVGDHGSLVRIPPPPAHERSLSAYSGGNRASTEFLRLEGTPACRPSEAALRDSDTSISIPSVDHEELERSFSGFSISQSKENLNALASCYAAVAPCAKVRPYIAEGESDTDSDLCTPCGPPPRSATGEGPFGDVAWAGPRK
# KCNQ2 enhance: potentiators of rat KCNQ2 potassium channel | O88943 | CHO-K1 KCNQ2, FluxOR thallium flux fluorescence; hits give high values | B-score at 10 µM | actives 0.54% (n = 310,000);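 active = fluorescence ratio B-score at least 3 SD of library B-scores, with initial fluorescence B-score within 3 of them, cut at about 5.3 in these data; same plate scores as AID 2156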;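 also: B-score of peak minus minimum over baseline fluorescence ratio after K+ and Tl+ stimulus; positive B-score means potentiation of KCNQ2 with more thallium influx and brighter signal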
# The depositor's hits bear a star; i = inactive; x = no result shown. Most compounds without a hit are left out; they make up all but 1.6% or so of the library.
SMILES,KCNQ2 inh,KCNQ2 enhance
O=C(OC(C(=O)Nc1ccc(Cl)cc1C(F)(F)F)c1ccccc1)C1=COCCO1 (configuration not stated),i,x
CCC(=O)N1CCN(c2cc(N3CCN(C)CC3)c(F)cc2[N+](=O)[O-])CC1,i,0.22
COc1ccc(C(=O)Cn2cc[n+](C)c2)cc1,i,0.55
Cn1cc(Br)c(C(=O)N/N=C/c2cc3c(cc2Cl)OCO3)n1,i,x
O=C(CCc1nnc(CCCCc2ccccc2)o1)NCCN1CCCCC1=O,i,x
COc1ccc2oc(C(=O)N(C)Cc3ccc4c(c3)OCCO4)c(C)c2c1,-6.7*,-6.7
C=CCN(c1ccccc1C(=O)O)S(=O)(=O)/C=C/c1ccccc1,i,x
Cc1cccc(N2CCN(C(=O)c3ccc4c(c3)c(C)c(C)n4C)CC2C)c1 (configuration not stated),-6.1*,-6.1
CC12CCC(=O)N1C(C(=O)OCC(=O)Nc1cc(S(=O)(=O)N3CCCCC3)ccc1Cl)CS2 (configuration not stated),i,1.1
Cc1ccc(/C=C/C(=O)N2CCN(c3ncccn3)CC2)o1,i,8.9*
COc1ccc(NC(=O)C(c2ccccc2)N2CCN(c3ccccn3)CC2)cc1Cl (configuration not stated),-6.3*,-6.3
C/C(=N/Nc1nc(C)cc(-c2ccccc2)n1)c1ccco1,i,1.7
CS(=O)(=O)c1ccc(Cl)c(NC(=O)CN2C(=O)C3CCCCC3C2=O)c1 (configuration not stated),i,x
CCCCCCNc1nc(Cl)nc(NC(C)(C)CO)n1,i,x
COc1ccccc1CNc1ncc(-c2ccc(F)cc2)n1C,i,0.13
CC(C)Cn1c(N)c(C(=O)COC(=O)CC23CC4CC(CC(C4)C2)C3)c(=O)n(C)c1=O,i,x
O=C(NCC(c1ccco1)N1CCN(c2ccccc2)CC1)C(=O)NC1CC1 (configuration not stated),i,x
N#Cc1cccc(NC(=O)CN2CCN(Cc3ccccc3)CC2)c1,i,x
N=c1n(CCN2CCCC2)c2ccccc2n1CC(O)c1ccco1 (configuration not stated),i,0.01
O=C(Nc1cccc2cccnc12)c1ccc(Cl)cc1,i,x
CN1/C(=C\C(=O)COC(=O)c2ccc(O)cc2)C(C)(C)c2ccccc21,-6.2*,-6.2
Cc1ccc([N+](=O)[O-])cc1NC(=O)CN(C1CCCCC1)S(=O)(=O)c1ccc(Cl)cc1,-7.9*,-7.9
COc1ccc(OC)c(C(=O)CSc2nnc(Cc3cccs3)n2CCc2ccccc2)c1,-7.1*,-7.1
CC1=C(c2ccccc2)C(=S)NC(C)(C)C1,i,1.6
Brc1ccc(CSc2nnc(-c3ccccn3)n2Cc2ccco2)cc1,i,x
SMILES,KCNQ2 inh,KCNQ2 enhance
Cc1cccc(OCc2nnc(SCC(=O)N3c4ccccc4CC3C)n2C)c1C (configuration not stated),-6*,-6
COC(=O)c1ccc(C(=O)OC)c(N)c1,-5.7*,-5.7
Cc1ccc(S(=O)(=O)N(C)c2ccc(C(=O)Nc3c(C)n(C)n(-c4ccccc4)c3=O)cc2)cc1,i,x
C/C(CC(=O)Nc1ccc2ccccc2c1)=N\NC(=O)c1ccc(O)c(O)c1,i,x
Cc1ccc(NNC(=O)c2ccc(Cl)cc2)nn1,i,x
Cc1ccc(S(=O)(=O)C/N=C(/NC(=S)N(c2ccccc2)c2ccccc2)c2ccccc2)cc1,-5.9*,-5.9
CCC(C)NC(=O)COC(=O)c1oc2ccccc2c1CSc1ccc(Cl)cc1 (configuration not stated),-6.1*,-6.1
CCOC(=O)c1ccc(N2C(=O)CC(NC3CCN(C(=O)c4ccc(F)cc4)CC3)C2=O)cc1 (configuration not stated),-9.5*,-9.5
CCCCn1c(N)c(N(CC(C)C)C(=O)c2cc3c(s2)CCCCC3)c(=O)[nH]c1=O,i,0.02
COc1ccc(NC(=O)CN(C)C(=O)c2ccccc2CCc2ccccc2)cc1,i,x
COc1ccc(-c2ccc(-c3nnc(-c4cc(OC)ccc4OC)o3)cc2)cc1,i,0.4
COC(=O)c1cc(NC(=O)c2cccc(C(F)(F)F)c2)c(=O)oc1C/C=N/OCc1cccc(Cl)c1Cl,-7.7*,-7.7
CCOC(=O)CNC(=O)N1CCCC(C(=O)c2ccccc2SC)C1 (configuration not stated),i,0.5
O=C(NCCc1cn2ccccc2n1)c1cc(COc2ccc3ncccc3c2)on1,-6*,-6
Clc1ccc(/C=N/Nc2nnc(-c3ncc[nH]3)c3ccccc23)cc1,-5.7*,-5.7
COc1ccc(CN(C)C(=O)c2cc(-c3ccccc3)nc3ccc(C)cc23)c(OC)c1OC,-5.7*,-5.7
Cc1ccc(C2C(N)C(=O)N2c2ccc(C)cc2)cc1 (configuration not stated),i,0.47
CC(C)(C)OC(=O)N1CCN(c2ccc([N+](=O)[O-])cc2)CC1,i,x
CCN(CC)S(=O)(=O)c1ccc(N2CCOCC2)c(NC(=O)c2cc3ccccc3oc2=O)c1,-5.5*,-5.5
CC(Oc1ccc2ccc(=O)oc2c1)C(=O)NC1CCN(Cc2ccccc2)CC1 (configuration not stated),i,0.34
Cc1nnc(NC(=O)c2ccc(Br)o2)s1,i,x
CCn1nc(NC(=O)c2ccccn2)c2cc3cc(C)ccc3nc21,i,1.1
COc1ccccc1OCC(=O)N/N=C/c1c(O)ccc2ccccc12,-6*,-6
CNC(=S)N/N=C/c1cc(Br)cc(Br)c1O,i,7*
Cc1cccc2[nH]c(SCC(=O)N3CCOCC3)nc12,i,x
SMILES,KCNQ2 inh,KCNQ2 enhance
Cc1ccccc1OCCC(=O)Nc1ccccc1C(=O)NC1CC1,i,1.4
CCCOc1ccc(CCC(=O)N/N=C/c2ccncc2)cc1,i,0.33
Cc1cc(Nc2ccccc2)c2c([N+](=O)[O-])ccc(C)c2n1,-7.3*,-7.3
CN1CCN(NC(=O)c2cc(-c3ccc(Cl)s3)nc3ccccc23)CC1,i,x
COc1cc2c(cc1OC)C(C)N(C(=O)c1cc3c(C)cc(C)cc3[nH]1)CC2 (configuration not stated),i,x
COc1cc2c(cc1OC)C(COc1ccc(C(C)C)cc1)NCC2 (configuration not stated),i,x
CCOc1ccc(NC(=O)NC2CCS(=O)(=O)C2)cc1 (configuration not stated),i,x
CCN(CC)S(=O)(=O)c1ccc(N2CCOCC2)c(NC(=O)c2ccccc2F)c1,i,x
Cc1ccc(NC(=O)CSc2nnc(CSc3nc(C)cc(C)n3)n2Cc2ccco2)c(C)c1,-6.7*,-6.7
Cc1nc2ccsc2c(=O)n1-c1cccc(Cl)c1,i,0.56
CCOC(=O)c1sc(NC(=O)C2CC(=O)N(c3ccc(OCC)cc3)C2)nc1C (configuration not stated),i,1.3
Cc1ccc(NC(=O)c2cc(-c3ccccc3)nn2-c2ccccc2)cc1,-5.7*,-5.7
CC(C)C(=O)Nc1cccc(C(=O)Nc2nnc(C(C)C)s2)c1,i,0.06
CCc1c(C)nc2ncnn2c1N1CCN(S(=O)(=O)c2ccc(OC)cc2)CC1,i,x
Cc1ccc(C(=O)Nc2cccc(C(F)(F)F)c2)cc1NC(=O)c1csc(-c2ccncc2)n1,i,x
CCC(=O)c1ccc(OCC(O)CNC(C)c2ccccc2)cc1 (configuration not stated),i,0.04
